In PubChem BioAssay (Tox21):
Inconclusive results are not listed. Where a call stands in place of a potency, no number is given. Values without a mark were called inactive. The source made the active and inactive calls. The call rests on the fitted dose curve; in most records, active means well fitted activation curve with a large enough effect in the repeat runs; inconclusive means weak or mixed curves; inactive means no such curve, though single readings can be large or run the other way.

Assay: qHTS assay for small molecules that induce genotoxicity in human embryonic kidney cells expressing luciferase-tagged ATAD5 (AID 651632); further: nearly all actives have a fitted effect of over 15% in size
Conditions: HEK293T ATAD5-luciferase induction, 16 h; series mostly up to 83.3 µM
Excerpt: U.S. Tox21 Program National Center for Advancing Translational Sciences [NCATS] NIH Chemical Genomics Center [NCGC] U.S. Environmental Protection Agency [EPA] National Institutes of Environmental Health Sciences [NIEHS] National Toxicology Program [NTP] U.S. Food and Drug Administration [FDA] Tox21 Assay Overview: As cancer cells divide rapidly and during every cell division they need to duplicate their genome by DNA replication. The failure to do so results in the cancer cell death. Based on this concept, many chemotherapeutic agents were developed but have limitations such as low efficacy and severe side effects etc. A new cell based assay was developed to find the compounds that effectively block DNA replication either by directly damaging DNA or by inhibiting other cellular mechanisms. Enhanced Level of Genome Instability Gene 1 (ELG1; human ATAD5) protein levels increase in response to various types of DNA damage. Using a luciferase reporter-gene tagged with ATAD5, a cell-based assay [developed by Kyungjae Myung, NHGRI, NIH] was used to measure the induction of ATAD5 in human embryonic kidney cells (HEK293T). So, increase in luciferase activity can be used to identify the compounds that cause genetic stress.
Tox21 Assay Protocol Summary: For genotoxicity screening, 2,000 cells in 5 uL/well were dispensed into white, solid-bottom 1536-well plates using a Multidrop Combi (Thermo Scientific) dispenser. Following transfer of 23 nL compound or DMSO vehicle by a pin tool, the plates were incubated 16 hr at 37C and 5% CO2. 5 ul Amplite (AAT Bioquest, Inc.) was then added to each plate and following 30 min incubation at room temperature, luciferase activity was quantified on a ViewLux CCD-based plate reader.
Potency means the concentration at half of the fitted maximal effect.

Row | SMILES | Potency | activation
1 | CCN1CCc2nc(N)oc2CC1 | inactive | –
2 | CCCCCCCCCCl | inactive | –
3 | O=C1CCCC(=O)O1 | inactive | –
4 | CC(C)CCCCOC(=O)c1ccccc1C(=O)OCCCCC(C)C | inactive | –
5 | CC(=O)CCCCn1c(=O)c2c(ncn2C)n(C)c1=O | inactive | –
6 | COc1ccc(S(=O)(=O)N2c3ccc(Cl)cc3[C@@](O)(c3ccccc3Cl)[C@H]2C(=O)N2CCC[C@@H]2C(N)=O)cc1OC | inactive | –
7 | CC(CC=O)CCCC(C)(C)O (stereo not given) | inactive | –
8 | O=C(Nc1ccc(Cl)c(Cl)c1)C1CC1 | inactive | –
9 | C[Si](C)=O | – | 0.434% [at 8.08 µM]
10 | COc1ccc(C2CNC(=O)C2)cc1OC1CCCC1 (stereo not given) | inactive | –
11 | CCO[Si](CCCS)(OCC)OCC | inactive | –
12 | CCCCCCCC/C=C\CCCCCCCC(=O)OCCCC | inactive | –
13 | NNc1nnc(NN)c2ccccc12 | inactive | –
14 | COC(=O)[C@@H]1[C@H]2C[C@H]3c4[nH]c5ccccc5c4CCN3C[C@@H]2CC[C@@H]1O | inactive | –
15 | COc1ccc2c(c1OC)C(=O)O[C@@H]2[C@H]1c2c(cc3c(c2OC)OCO3)CCN1C | inactive | –
16 | CCCCNc1ccc(C(=O)OCCN(C)C)cc1 | inactive | –
17 | Cc1ccc(S(=O)(=O)O)c(C)c1 | inactive | –
18 | N#Cc1ccc(C(=O)O)cc1 | inactive | –
19 | NC(CO)C(=O)NNCc1ccc(O)c(O)c1O (stereo not given) | inactive | –
20 | CC(C)CCCC(C)(C)O | inactive | –

Row | SMILES | Potency | activation
21 | COc1cc(NS(=O)(=O)c2ccc(N)cc2)nc(OC)n1 | inactive | –
22 | COc1ccc(-c2cc(=O)c3c(O)cc(O[C@@H]4O[C@H](CO[C@@H]5O[C@@H](C)[C@H](O)[C@@H](O)[C@H]5O)[C@@H](O)[C@H](O)[C@H]4O)cc3o2)cc1O | inactive | –
23 | CC(=O)c1ccc2c(c1)Cc1ccccc1-2 | inactive | –
24 | CCCN1C[C@H](CSC)C[C@@H]2c3cccc4[nH]cc(c34)C[C@H]21 | inactive | –
25 | O=S(O)(O)=S | – | 2.28% [at 8.08 µM]
26 | N[C@@H](COP(=O)(O)O)C(=O)O | inactive | –
27 | Cc1cccc(C)c1NC(=O)c1ccccc1C(=O)O | inactive | –
28 | CC(C)(C)OC(=O)c1ccc(O)cc1 | inactive | –
29 | CC(C)CC(C)CC(C)CC(C)COC(=O)c1ccccc1C(=O)OCC(C)CC(C)CC(C)CC(C)C (stereo not given) | inactive | –
30 | C=COCCOCCOCCOC=C | inactive | –
31 | O=C(OCc1ccccc1)C(=O)OCc1ccccc1 | inactive | –
32 | CC(=O)/C=C/C1C(C)=CCC(C)C1(C)C (stereo not given) | inactive | –
33 | C=Cc1ccccn1 | inactive | –
34 | CC(C)C(=O)OCCc1ccccc1 | inactive | –
35 | Cc1c(I)c(=O)n(-c2ccccc2)n1C | inactive | –
36 | c1ccc2c(c1)ccc1c3ccccc3ccc21 | 881 nM (active) | –
37 | CN=C(NC#N)Nc1ccc(C2=NNC(=O)CC2C)cc1 (stereo not given) | inactive | –
38 | CC1=C(C(=O)O)N2C(=O)[C@@H](NC(=O)[C@H](N)c3ccc(O)cc3)[C@H]2SC1 | inactive | –
39 | OCCN(CCO)c1cccc(Cl)c1 | inactive | –
40 | CCCOC(OCCC)OCCC | inactive | –
